For some of these results: Measured potencies and affinities stand elsewhere.

In ChEMBL document CHEMBL3988442, “University of Dundee, Small-Polar-MMV Screening Library” (2021) one finds Percent Effect data, which are given here for eleven molecules.

Design in all cases: scale not given: direction of the effect not stated beside the values
In test [1] the target is Protein translocase subunit SecA (Escherichia coli (strain K12)) (UniProt P10408). Briefly: Assay to Identify E. coli SecA ATPase Inhibitors. It counts as functional. To be noted: 30 µM.
Chain of Protein translocase subunit SecA (Escherichia coli (strain K12)) (P10408 whole entry): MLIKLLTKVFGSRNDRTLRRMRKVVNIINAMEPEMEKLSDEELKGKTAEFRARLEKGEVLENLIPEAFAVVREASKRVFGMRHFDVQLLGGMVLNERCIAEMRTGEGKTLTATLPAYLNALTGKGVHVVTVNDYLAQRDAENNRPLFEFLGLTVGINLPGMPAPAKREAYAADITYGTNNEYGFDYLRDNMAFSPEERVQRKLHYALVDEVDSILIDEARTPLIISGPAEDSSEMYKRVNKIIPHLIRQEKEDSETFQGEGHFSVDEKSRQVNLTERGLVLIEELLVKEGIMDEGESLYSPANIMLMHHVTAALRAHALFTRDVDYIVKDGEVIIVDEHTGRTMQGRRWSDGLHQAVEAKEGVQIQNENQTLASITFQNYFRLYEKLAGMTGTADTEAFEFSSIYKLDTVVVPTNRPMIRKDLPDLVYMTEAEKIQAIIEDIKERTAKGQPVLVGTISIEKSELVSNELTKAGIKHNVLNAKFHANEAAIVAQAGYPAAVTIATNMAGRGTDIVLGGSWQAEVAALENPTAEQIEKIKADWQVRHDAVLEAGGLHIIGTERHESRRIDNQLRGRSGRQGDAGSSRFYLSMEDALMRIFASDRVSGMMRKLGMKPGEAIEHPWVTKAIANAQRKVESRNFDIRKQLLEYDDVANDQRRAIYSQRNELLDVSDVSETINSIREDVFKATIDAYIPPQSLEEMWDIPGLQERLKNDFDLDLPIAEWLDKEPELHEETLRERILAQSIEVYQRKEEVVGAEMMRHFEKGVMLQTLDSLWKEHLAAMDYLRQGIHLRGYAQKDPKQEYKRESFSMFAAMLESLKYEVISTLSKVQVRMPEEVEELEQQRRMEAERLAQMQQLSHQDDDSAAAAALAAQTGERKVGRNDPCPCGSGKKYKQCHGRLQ
Test [2] has as its target T1, Ubiquitin-activating enzyme e1, putative (Leishmania donovani (strain BPK282A1)) (UniProt E9BSI1).
T1 sequence (whole entry): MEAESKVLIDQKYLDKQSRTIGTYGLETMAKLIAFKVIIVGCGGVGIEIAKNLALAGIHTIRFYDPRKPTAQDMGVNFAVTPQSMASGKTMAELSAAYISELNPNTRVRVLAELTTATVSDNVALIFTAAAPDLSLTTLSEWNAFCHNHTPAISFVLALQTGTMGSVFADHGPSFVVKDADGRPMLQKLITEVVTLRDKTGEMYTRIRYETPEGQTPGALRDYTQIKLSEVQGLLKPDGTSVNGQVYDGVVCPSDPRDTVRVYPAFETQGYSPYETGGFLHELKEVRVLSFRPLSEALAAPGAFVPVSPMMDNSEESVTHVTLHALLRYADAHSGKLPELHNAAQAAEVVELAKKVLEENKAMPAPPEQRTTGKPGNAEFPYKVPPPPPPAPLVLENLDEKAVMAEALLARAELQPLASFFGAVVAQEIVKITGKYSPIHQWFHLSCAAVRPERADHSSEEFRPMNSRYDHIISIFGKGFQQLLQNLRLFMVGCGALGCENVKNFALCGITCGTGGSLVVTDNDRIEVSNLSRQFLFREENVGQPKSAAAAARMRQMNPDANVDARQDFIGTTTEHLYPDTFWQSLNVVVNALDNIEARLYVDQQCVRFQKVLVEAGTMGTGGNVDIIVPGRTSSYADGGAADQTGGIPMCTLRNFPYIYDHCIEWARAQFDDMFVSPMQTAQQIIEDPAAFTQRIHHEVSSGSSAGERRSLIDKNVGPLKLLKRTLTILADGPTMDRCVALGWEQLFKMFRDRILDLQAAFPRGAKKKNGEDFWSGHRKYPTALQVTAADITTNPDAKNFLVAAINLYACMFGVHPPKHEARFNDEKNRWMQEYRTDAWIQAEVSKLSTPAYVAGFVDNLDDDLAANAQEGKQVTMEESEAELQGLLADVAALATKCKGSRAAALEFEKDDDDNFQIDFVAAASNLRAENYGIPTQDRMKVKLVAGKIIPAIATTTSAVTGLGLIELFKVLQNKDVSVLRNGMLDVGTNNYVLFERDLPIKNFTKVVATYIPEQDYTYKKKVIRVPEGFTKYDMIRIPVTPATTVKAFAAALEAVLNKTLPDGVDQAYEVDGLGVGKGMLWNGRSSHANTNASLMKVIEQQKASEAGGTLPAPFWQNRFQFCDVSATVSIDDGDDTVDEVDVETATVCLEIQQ
Briefly: Leishmania donovani Ubiquitin Activating Enzyme (LdE1). It is filed as functional. To be noted: 30 µM.

For test [3], the target named is AMP-activated protein kinase, AMPK (Homo sapiens) (UniProt P54646+O43741+P54619+Q9UGJ0+Q9Y478+Q13131+Q9UGI9). Briefly: AMP-dependent Kinase enzyme assay. An in vitro enzyme assay that detects ADP turnover that is directly proportional to AMPK activity. This uses naive AMPK that is activated during the assay with MK-8722. It is filed as functional. To be noted: 30 µM.

The target in test [4] is Sialic acid-binding Ig-like lectin 9 (Homo sapiens) (UniProt Q9Y336). Briefly: Hs-Siglec9 ALPHAscreen SOP 20170721. To be noted: 10 µM. (In general: Bead proximity is the source of the signal in Alpha formats.)
Chain of Sialic acid-binding Ig-like lectin 9 (Homo sapiens) (Q9Y336 whole entry): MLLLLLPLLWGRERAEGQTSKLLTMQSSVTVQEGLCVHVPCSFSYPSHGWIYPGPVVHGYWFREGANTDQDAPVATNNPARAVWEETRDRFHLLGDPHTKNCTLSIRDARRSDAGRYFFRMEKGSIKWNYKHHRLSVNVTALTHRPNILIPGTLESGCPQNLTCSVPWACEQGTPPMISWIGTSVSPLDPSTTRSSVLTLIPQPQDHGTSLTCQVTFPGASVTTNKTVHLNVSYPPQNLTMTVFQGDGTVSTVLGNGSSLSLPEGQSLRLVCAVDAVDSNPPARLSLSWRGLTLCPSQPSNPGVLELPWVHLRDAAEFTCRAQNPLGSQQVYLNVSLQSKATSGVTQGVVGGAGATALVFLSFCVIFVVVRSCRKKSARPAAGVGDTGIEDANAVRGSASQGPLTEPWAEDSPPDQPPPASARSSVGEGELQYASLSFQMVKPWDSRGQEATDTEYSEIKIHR
Test [5] relates to Trypanosoma cruzi. Briefly: Trypanosoma cruzi phosphomannomutase and mannose-1-phosphate guanylyltransferase assay. It is filed as functional. To be noted: 10 µM.
Test [6] concerns the target T2, Arginase-2, mitochondrial (Homo sapiens) (UniProt P78540).
T2 sequence (whole entry): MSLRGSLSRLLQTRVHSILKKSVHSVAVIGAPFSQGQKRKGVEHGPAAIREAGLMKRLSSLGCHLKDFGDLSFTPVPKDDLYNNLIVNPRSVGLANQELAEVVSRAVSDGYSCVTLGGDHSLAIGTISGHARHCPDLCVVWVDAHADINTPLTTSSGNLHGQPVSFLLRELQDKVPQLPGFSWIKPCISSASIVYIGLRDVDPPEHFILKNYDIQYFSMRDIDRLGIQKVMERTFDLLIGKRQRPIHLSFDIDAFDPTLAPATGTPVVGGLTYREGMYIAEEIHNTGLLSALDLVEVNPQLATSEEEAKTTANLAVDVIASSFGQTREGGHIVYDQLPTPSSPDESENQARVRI
Briefly: in vitro enzyme assay to detect the production of urea directly proportional to the activity of Arginase II. Also: in the data most compounds retested in dose-response had high values. To be noted: 33.3 µM. It is filed as functional.

Test [7] deals with T3, Proteasome subunit beta (Trypanosoma cruzi) (UniProt O96673).
T3 sequence (whole entry): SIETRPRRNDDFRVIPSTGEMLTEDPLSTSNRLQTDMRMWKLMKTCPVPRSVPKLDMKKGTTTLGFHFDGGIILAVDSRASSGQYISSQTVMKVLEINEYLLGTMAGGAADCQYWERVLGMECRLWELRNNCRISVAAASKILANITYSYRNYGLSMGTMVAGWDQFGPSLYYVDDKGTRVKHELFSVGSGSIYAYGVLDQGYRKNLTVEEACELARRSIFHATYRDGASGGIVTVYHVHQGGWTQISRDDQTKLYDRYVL
Briefly: Trypanosoma cruzi proteasome chymotrypsin-like activity (TcProtChymo) assay. Also: in the data most compounds retested in dose-response had high values. To be noted: 9.37 µM. It is filed as functional.

For test [8], the species on record is Homo sapiens. Briefly: To identify inhibition of the IFN signalling (Jak-Stat) pathway via expression of an eGFP reporter gene under the control of an IFN-stimulated response element (ISRE) containing MxA promoter. It counts as functional. To be noted: 30 µM. For orientation: A reporter such as luciferase makes a cellular process visible.
The target of test [9] is T4, Tyrosyl-tRNA synthetase, putative (Trypanosoma cruzi (strain CL Brener)) (UniProt Q4DSP6).
T4 sequence (whole entry): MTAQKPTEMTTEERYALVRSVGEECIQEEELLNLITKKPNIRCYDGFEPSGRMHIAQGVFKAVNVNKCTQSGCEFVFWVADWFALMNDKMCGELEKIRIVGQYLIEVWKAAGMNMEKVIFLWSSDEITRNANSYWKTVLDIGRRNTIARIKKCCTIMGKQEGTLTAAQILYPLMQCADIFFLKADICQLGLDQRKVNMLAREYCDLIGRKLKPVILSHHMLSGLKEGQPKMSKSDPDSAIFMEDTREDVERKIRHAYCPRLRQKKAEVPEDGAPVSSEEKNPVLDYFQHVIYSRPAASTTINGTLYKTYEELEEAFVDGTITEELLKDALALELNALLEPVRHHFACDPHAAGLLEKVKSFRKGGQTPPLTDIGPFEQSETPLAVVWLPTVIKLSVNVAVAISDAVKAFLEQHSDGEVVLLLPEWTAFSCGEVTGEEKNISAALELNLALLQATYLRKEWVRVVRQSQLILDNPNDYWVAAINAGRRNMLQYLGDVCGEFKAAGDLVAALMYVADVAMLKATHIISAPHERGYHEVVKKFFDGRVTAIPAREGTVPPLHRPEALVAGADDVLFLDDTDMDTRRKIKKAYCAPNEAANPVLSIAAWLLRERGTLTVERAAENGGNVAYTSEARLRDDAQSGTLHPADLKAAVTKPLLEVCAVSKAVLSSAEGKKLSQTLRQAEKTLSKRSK
Briefly: Trypanosoma cruzi tyrosyl tRNA synthetase (TcYRS) _High Tyrosine SOP. Also: in the data most compounds retested in dose-response had high values. It counts as functional. To be noted: 30 µM.

For test [10], the target named is T4, Tyrosyl-tRNA synthetase, putative (Trypanosoma cruzi (strain CL Brener)). Briefly: Trypanosoma cruzi tyrosyl tRNA synthetase (TcYRS) SOP. It counts as functional. To be noted: 30 µM.
Test [11] addresses Chromo domain-containing protein 1 (Saccharomyces cerevisiae (strain ATCC 204508 / S288c) (Baker's yeast)) (UniProt P32657). Briefly: ScCHD-1 Enzyme Inhibition Assay. Also: in the data most compounds retested in dose-response had high values. It is filed as functional. To be noted: 30 µM.

Chain of Chromo domain-containing protein 1 (Saccharomyces cerevisiae (strain ATCC 204508 / S288c) (Baker's yeast)) (P32657 whole entry, the tested form may be a part): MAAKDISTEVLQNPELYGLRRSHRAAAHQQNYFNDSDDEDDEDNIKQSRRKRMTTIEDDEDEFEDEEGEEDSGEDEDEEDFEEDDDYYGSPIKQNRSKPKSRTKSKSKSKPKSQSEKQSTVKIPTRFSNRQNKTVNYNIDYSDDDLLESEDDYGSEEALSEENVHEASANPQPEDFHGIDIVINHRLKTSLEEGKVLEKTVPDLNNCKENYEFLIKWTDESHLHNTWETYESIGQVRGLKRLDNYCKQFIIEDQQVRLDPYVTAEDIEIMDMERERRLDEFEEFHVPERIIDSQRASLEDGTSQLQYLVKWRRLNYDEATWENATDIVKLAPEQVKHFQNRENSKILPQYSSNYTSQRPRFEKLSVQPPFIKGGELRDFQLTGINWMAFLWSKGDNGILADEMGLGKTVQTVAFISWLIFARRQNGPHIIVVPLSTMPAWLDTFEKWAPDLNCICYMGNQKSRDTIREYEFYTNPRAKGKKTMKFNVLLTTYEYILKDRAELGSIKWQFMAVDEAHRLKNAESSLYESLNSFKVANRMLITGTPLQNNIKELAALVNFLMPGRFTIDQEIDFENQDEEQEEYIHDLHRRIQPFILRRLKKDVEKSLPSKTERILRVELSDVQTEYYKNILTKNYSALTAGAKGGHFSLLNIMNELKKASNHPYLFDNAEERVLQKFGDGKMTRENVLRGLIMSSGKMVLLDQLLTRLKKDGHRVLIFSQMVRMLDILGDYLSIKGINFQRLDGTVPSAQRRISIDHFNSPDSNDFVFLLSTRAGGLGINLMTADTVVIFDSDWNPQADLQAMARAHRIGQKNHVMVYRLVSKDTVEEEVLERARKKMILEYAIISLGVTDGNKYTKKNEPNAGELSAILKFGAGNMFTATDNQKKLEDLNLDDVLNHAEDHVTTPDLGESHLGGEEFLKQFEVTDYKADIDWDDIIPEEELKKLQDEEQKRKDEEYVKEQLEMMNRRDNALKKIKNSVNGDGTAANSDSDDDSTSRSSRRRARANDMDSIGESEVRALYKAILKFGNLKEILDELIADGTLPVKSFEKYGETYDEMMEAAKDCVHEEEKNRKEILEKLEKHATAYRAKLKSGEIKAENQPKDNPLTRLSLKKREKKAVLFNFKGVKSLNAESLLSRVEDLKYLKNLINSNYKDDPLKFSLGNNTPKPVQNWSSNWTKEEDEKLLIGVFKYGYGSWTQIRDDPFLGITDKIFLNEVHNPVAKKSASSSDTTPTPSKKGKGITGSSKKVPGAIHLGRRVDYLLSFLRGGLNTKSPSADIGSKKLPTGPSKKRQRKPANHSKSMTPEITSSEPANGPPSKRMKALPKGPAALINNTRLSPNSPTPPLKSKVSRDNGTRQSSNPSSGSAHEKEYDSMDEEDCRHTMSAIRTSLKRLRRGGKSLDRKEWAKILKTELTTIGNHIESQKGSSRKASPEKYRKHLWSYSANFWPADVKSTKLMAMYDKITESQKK

On to `CC(NC(=O)NCCN1CCCCCC1=O)c1nncn1C` (stereo unspecified), for which the Percent Effect in test [1] was -5.58%; in [2], 13.5%; in test [3] it was -10.1%; in test [4] it was 13.4%; in test [5] it was 4.92%; in test [6], -3.51%. Further, the Percent Effect was -2.69% in test [7]; 11.3% in test [8]; 7.92% in test [9]; 15.8% in test [10]; -6.06% in test [11].

Consider `O=C(CCc1ccccc1)C1CCCN(C(=O)c2ncc(F)cc2F)C1` (stereo unspecified), for which the Percent Effect in test [1] was -4.95%; in test [2], 5.48%; in test [3], 0.372%; in test [4], -8.02%; in [5], -1.18%; in test [6], 2.73%. In addition, the Percent Effect is 9.94% in test [7]; 2.79% in test [8]; 5.38% in test [9]; 10% in test [10]; -1.5% in test [11].

`CCn1cnnc1C1CCN(C(=O)c2ccccc2OC)CC1`: the Percent Effect in [1] is -2.76%; in test [2], 7.79%; in test [3] it was 12.8%; in test [4] it was 2.75%; in [5] it was -4.68%; in [6], -2.13%. Moreover, the Percent Effect in [7] was 6.42%; in [8] it was 25.9%; in test [9] it was 4.85%; in test [10], 7.32%; in [11] it was -3.6%.

Take `Cc1ccc(NC2CCN(C(=O)c3ccsc3)CC2)nn1`: the Percent Effect in test [1] was -9.11%; in [2], 10.4%; in test [3] it was -1.87%; in test [4] it was 1.46%; in test [5], -6.37%; in test [6], -1.07%. Further, the Percent Effect was 5.57% in test [7]; 30% in [8]; 6.8% in [9]; 9.76% in [10]; -2% in test [11].

In the case of `Cc1ccc(C(=O)NS(=O)(=O)c2ccccc2C)c(=O)[nH]1`, the Percent Effect in test [1] is -3.76%; in [2], 8.11%; in test [3] it was -4.75%; in test [4] it was 9.94%; in test [5], -5.85%; in test [6], -6.84%. In addition, the Percent Effect in test [7] came out at 4.85%; in test [8], 15.8%; in test [9], 7.92%; in test [10], 6.1%; in test [11] it was 1.56%.

Turning to `FC(F)(F)COCCN1CCN(c2ccc3nncn3n2)CC1`, the Percent Effect is -4.65% in test [1]; 10.4% in test [2]; 0.707% in [3]; 9.49% in [4]; 4.87% in [5]; -3.92% in test [6]. Further, the Percent Effect is 2.87% in test [7]; -15.5% in test [8]; 5.83% in test [9]; 14.6% in test [10]; -6.46% in [11].

As to `Cc1cc2nc(SCC(=O)N3CCOCC3)n(CC(C)C)c(=O)c2[nH]1`, the Percent Effect was 2.16% in test [1]; 13.2% in [2]; 2.03% in [3]; -4.31% in [4]; -4.77% in test [5]; 11.8% in test [6]. For the same molecule, the Percent Effect is 18.3% in [7]; -10.6% in test [8]; -1.06% in [9]; 10.4% in [10]; -2.79% in test [11].

In the case of `O=C1OC2(CCNCC2)CN1CC(=O)N1CCCC1c1ccco1` (stereo unspecified), the Percent Effect was -3.11% in test [1]; 5.41% in [2]; 1.69% in [3]; 4.82% in test [4]; 0.386% in [5]; 2.86% in [6]. In addition, the Percent Effect in [7] is 19.8%; in test [8] it was -0.46%; in [9] it was 5.82%; in [10] it was 19.5%; in [11], -4.16%.

Regarding `O=C(COc1coc(CN2CCOCC2)cc1=O)c1ccc(Cl)cc1`, the Percent Effect in test [1] is -3.55%; in test [2], 2.63%; in test [3] it was 5.88%; in [4], 11%; in test [5], -2.04%; in test [6], -11.8%. The Percent Effect in [7] is 12%; in test [8], 20.8%; in test [9], -1.06%; in test [10], 0%; in [11], -0.42%.

As for `Cc1cc(-c2cnc(N3CCNC(=O)C3)nc2-c2cccnc2C)on1`, the Percent Effect was -2.87% in test [1]; 8% in test [2]; 5.98% in [3]; 8.08% in test [4]; 1.97% in test [5]; -2.1% in [6]. Besides, the Percent Effect in test [7] is 7.49%; in [8], 1.83%; in test [9] it was 5.32%; in [10], 11.5%; in test [11], -10.5%.

Regarding `COc1ccccc1N1CCC(CNCc2cccc(O)c2)C1` (stereo unspecified), the Percent Effect in test [1] is -2.9%; in test [2], -5.41%; in [3] it was 15.1%; in test [4] it was 11%; in [5] it was 1.6%; in test [6], -4.81%. For the same molecule, the Percent Effect is 4.14% in [7]; 20.2% in test [8]; 0.493% in test [9]; 6.17% in [10]; -6.34% in [11].
